Drawing on PubChem BioAssay (NCATS), this text covers Potency and activity (max response) for 24 compounds.

Assay [1] in a line: Viability qHTS for spleen associated tyrosine kinase inhibitor (SYKi) naive MV4-11 cells (AID 1963823). Note: nearly all actives have a fitted effect of over 40% in size. Note: potency is the fitted concentration of half-maximal effect. The conditions noted are these: MV4-11 AML viability, CellTiter-Glo luminescence, 72 h; series mostly up to 45 µM. A digest of the protocol: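 Compounds were dispensed acoustically onto plates, MV4-11 cells (SYKi-naive) added at 500 per well, and plates incubated 72 hr at 37 C. CellTiter-Glo was added and luminescence measured after 10 min.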
(In qHTS, concentration-response curves come from the screen itself.)

Assay [2] can be described thus: Cellular viability qHTS for adrenocortical cancer (ACC) cell line SW-13 (AID 1963989).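 Note: cells grown in serum-free medium with ITS supplement; % is set by controls: 0 for no effect and ±100 for the full control effect; nearly all actives have a fitted effect of over 65% in size.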 As to conditions: SW-13 ACC cells viability, CellTiter-Glo, 48 h; activity (max response): stronger effect = lower value. A digest of the protocol: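 Compound titrations (up to 46 uM final, in DMSO) were applied to SW-13 cells for 48 h at 37C/5% CO2. Reading used CellTiter-Glo after 20 min at room temperature; fitted curves yielded IC50 and efficacy.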

A short description of assay [3]: Cellular viability qHTS for adrenocortical cancer (ACC) cell line NCI-H295R (AID 1963990). Note: nearly all actives have a fitted effect of over 60% in size. Note: potency is the fitted concentration of half-maximal effect. The conditions noted are these: CellTiter-Glo ATP luminescence, 48 h; series mostly up to 46.1 µM. A digest of the protocol:
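Readout: CellTiter-Glo luminescence, 20 min RT. Exposure: 48 h, 37C/5% CO2. Cells: NCI-H295R, ITS-DMEM serum-free. Range: up to 46 uM. Analysis: 4PL fit, IC50 plus efficacy.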

Assay [4] is described as follows: Viability qHTS for spleen associated tyrosine kinase inhibitor (SYKi) drug resistant MV4-11 cells (AID 1963824). Note: nearly all actives have a fitted effect of over 35% in size. Note: potency is the fitted concentration of half-maximal effect. As to conditions: SYKi-resistant MV4-11 viability, CellTiter-Glo, 72 h; series mostly up to 45 µM. A digest of the protocol:
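CellTiter-Glo luminescence, read 10 min after reagent addition, reports viability after a 72 hr compound exposure. Cells are an MV4-11 line made resistant to SYK inhibition, seeded at 500 per well onto compound-containing plates.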

A short description of assay [5]: Quantitative highthroughput screen to assess conditional lethalithy of NOMO1 cells grown in RPMI1640 with untreated serum (RPMI+s) (AID 1963876). Note: potency is the fitted concentration of half-maximal effect; nearly all actives have a fitted effect of over 35% in size. The conditions noted are these: NOMO1 AML cells in RPMI+serum, CellTiter-Glo viability, 48 h; series mostly up to 45.8 µM. The procedure, abridged:
(§1)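 Each medium arm—HPLM with 10% dialyzed FBS, or RPMI1640 with 5 mM glucose and 10% untreated or dialyzed FBS—was screened against an 11-point, 3-fold compound titration for 48 h at 37 °C, with CellTiter-Glo luminescence as endpoint.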
(In ATP-based viability assays light output follows the ATP content of the culture.)

A short description of assay [6]: Quantitative highthroughput screen to assess conditional lethalithy of NOMO1 cells grown in Human Plasma-Like Medium with dialyzed fetal bovine serum (HPLM+ds) (AID 1963878).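 For Viability: 100% = DMSO wells and 0% = empty wells on each plate.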 Note: nearly all actives have a fitted effect of over 35% in size. Note: potency is the fitted concentration of half-maximal effect. The conditions noted are these: NOMO1 AML cells in HPLM+ds, CellTiter-Glo viability, 48 h; series mostly up to 45.8 µM. The procedure, abridged: as §1
The nature of assay [7]: Quantitative highthroughput screen to assess conditional lethalithy of P12 Ichikawa cells grown in RPMI1640 with untreated serum (RPMI+s) (AID 1963881).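 For Viability: 100% = DMSO wells and 0% = empty wells without cells.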 Note: nearly all actives have a fitted effect of over 35% in size. Note: potency is the fitted concentration of half-maximal effect. The conditions noted are these: ATP luminescence, 48 h; Potency: viability; series mostly up to 45.8 µM. A digest of the protocol:
as §1

The nature of assay [8]: Quantitative highthroughput screen to assess conditional lethalithy of SEM cells grown in Human Plasma-Like Medium with dialyzed fetal bovine serum (HPLM+ds) (AID 1963882). Note: nearly all actives have a fitted effect of over 35% in size. Note: potency is the fitted concentration of half-maximal effect. As to conditions: SEM B-ALL cells in HPLM+ds, CellTiter-Glo viability, 48 h; series mostly up to 45.8 µM. The procedure, abridged: as §1
Assay [9] is described as follows: Quantitative highthroughput screen to assess conditional lethalithy of P12 Ichikawa cells grown in Human Plasma-Like Medium with dialyzed fetal bovine serum (HPLM+ds) (AID 1963879). Note: nearly all actives have a fitted effect of over 35% in size. The conditions noted are these: ATP luminescence, 48 h; Potency: viability; series mostly up to 45.8 µM. A digest of the protocol:
as §1

The nature of assay [10]: Quantitative highthroughput screen to assess conditional lethalithy of P12 Ichikawa cells grown in RPMI1640 with dialyzed fetal bovine serum (RPMI+ds) (AID 1963880). As to conditions: ATP luminescence, 48 h; Potency: P12-Ichikawa viability; series mostly up to 45.8 µM. A digest of the protocol:
as §1

Assay [11] is described as follows: Quantitative highthroughput screen to assess conditional lethalithy of SEM cells grown in RPMI1640 with unreated serum (RPMI+s) (AID 1963883).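 For Viability: 100% = DMSO wells and 0% = empty wells without cells.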 Note: nearly all actives have a fitted effect of over 35% in size. Note: potency is the fitted concentration of half-maximal effect. As to conditions: SEM B-ALL cells, CellTiter-Glo viability, 48 h; series mostly up to 45.8 µM. The procedure, abridged: as §1
Assay [12] in a line: Quantitative highthroughput screen to assess conditional lethalithy of NOMO1 cells grown in RPMI1640 with dialyzed fetal bovine serum (RPMI+ds) (AID 1963877).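 Note: 100% = DMSO control wells and 0% = empty wells; nearly all actives have a fitted effect of over 30% in size.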 The conditions noted are these: NOMO1 in RPMI+dialyzed FBS viability, ATP luminescence, 48 h; series mostly up to 45.8 µM. A digest of the protocol: as §1

Several values for one entry are separate records, joined by “and”; a condition that tells them apart may be missing. Equal entries are not always repeated. Inconclusive results are not listed. More than one record can exist for a structure, and the calls need not agree. Activity calls are given as the source filed them. Calls come from the whole dose curve; as a rule, active = well fitted curve in the direction sought with a large enough effect; inconclusive = small, poorly fitted or top-dose-only effect, or another doubt; inactive = no such curve, though single readings can be large; an effect the other way counts as inactive or inconclusive.

Take `CC(Cc1ccccc1)NCc1ccccc1Cl` (stereo not given): the Potency entry in assay [1] and in assay [3] was “inactive” each time. Besides, in assay [2], the activity (max response) was -8.69% (inactive).

For the compound `CCN(CC)C(=O)[C@@H]1C=C2c3cccc4[nH]cc(c34)C[C@H]2N(C)C1`, the Potency in assay [1] was 28.4 µM (active). In assay [3], the Potency entry is “inactive”.

Turning to `O=C(O)COc1nc(Cl)c(Cl)cc1Cl`, the Potency entry in assay [1] and in [3] was “inactive” throughout. For the same compound, the activity (max response) in assay [2] is 12.3% (inactive).

Consider `CS(=O)(=O)c1ccc(C(=O)C2C(=O)CCCC2=O)c([N+](=O)[O-])c1`, for which the Potency in [1] was 6.24 µM (active). The activity (max response) in assay [2] was -0.0273% (inactive). Moreover, in assay [3], the Potency result is “inactive”.

As to `O=C(O)c1cc(Oc2ccc(C(F)(F)F)cc2Cl)ccc1[N+](=O)[O-]`, the Potency result in assay [1] and in assay [3] was “inactive” throughout.

Regarding `CC1=C2[C@H]3OC(=O)[C@@H](C)[C@@H]3CC[C@@]2(C)C=CC1=O`, the Potency result in [1] and in assay [3] was “inactive” in each case. Moreover, the activity (max response) in assay [2] is -9.75% (inactive).

For the compound `COc1cccc(C(=O)CCN[C@@H](C)[C@H](O)c2ccccc2)c1`, in assay [4], the Potency result was “inactive”.

For the compound `CCOP(=S)(OCC)O/N=C(\C#N)c1ccccc1`, the Potency result in [1] and in assay [3] was “inactive” in each case. The activity (max response) in assay [2] was 0.816% (inactive).

On to `Cc1nc2ccccc2c(=O)n1-c1ccccc1Cl`, for which the Potency entry in assay [1] and in assay [3] was “inactive” throughout. For the same compound, the activity (max response) in [2] was -17.2% (inactive).

Take `O=C(O)CNC(=O)C1C(=O)N(C2CCCCC2)C(=O)N(C2CCCCC2)C1=O`: the Potency result in [1] and in assay [3] was “inactive” each time. In addition, the activity (max response) in assay [2] was -10.4% (inactive).

In the case of `COc1cc(C[C@@H](C)N)c(OC)cc1Br`, the Potency entry in assay [1] and in assay [3] was “inactive” in each case. The activity (max response) in [2] was -7.05% (inactive).

As for `CC(C)=CC1C(C(=O)OCc2cccc(Oc3ccccc3)c2)C1(C)C` (stereo not given), the Potency result in assay [1] and in [3] was “inactive” throughout. Moreover, the activity (max response) in assay [2] is 3.55% (inactive).

Take `COC(=O)C1=COC(C)C2CN3CCC4(C(=O)Nc5ccccc54)C3CC12` (stereo not given): the Potency in assay [4] was 14.3 µM (active).

For the compound `NCCc1ccc(O)cc1`, the Potency entry in [1] and in [3] was “inactive” in each case. In [2], the activity (max response) was 4.68% (inactive).

Take `CCCC(C)C1(CC)C(=O)N=C(S)NC1=O` (stereo not given): the Potency result in assay [1] and in assay [3] was “inactive” throughout. Also, the activity (max response) in assay [2] was -0.902% (inactive).

For the compound `CCC1(c2ccccc2)C(=O)N(COC)C(=O)N(COC)C1=O`, the Potency result in assay [1] and in assay [3] was “inactive” each time. In addition, the activity (max response) in assay [2] was -1.61% (inactive).

With `CC(C)(C)C(O)C(Oc1ccc(Cl)cc1)n1cncn1` (stereo not given), the Potency in assay [4] is 21.7 µM (active). Moreover, the activity (max response) in [2] is -16.3% (inactive).

For `CN1CCC(O)(c2ccc(F)cc2)C(C(=O)c2ccc(F)cc2)C1` (stereo not given), the Potency result in [4] was “inactive”. Besides, in assay [2], the activity (max response) is 0.424% (inactive).

In the case of `COc1cc(C(=O)N2CC[C@@H](O)[C@@H](N)C2)cc2nc(-c3cc4ccccc4n3CC3CC3)n(C)c12`, the Potency is 9.34 µM (active) in assay [4]; 0.933 µM (active) in [5]; 0.234 µM (active) in assay [6]; 1.05 µM (active) in assay [7]; 1.32 µM (active) in [8].

`COC(=O)[C@@H](N)CCCN=C(N)N[N+](=O)[O-]`: the Potency entry in [4], in assay [6], in [9], in assay [10], in assay [7] and in assay [8] was “inactive” throughout. The Potency result in assay [11] and in assay [3] was “inactive” throughout. Also, the activity (max response) in assay [2] was 6.1% (inactive).

For the compound `CN(C)[C@@H]1C(=O)C(C(N)=O)=C(O)[C@@]2(O)C(=O)C3=C(O)c4c(O)cccc4[C@@](C)(O)[C@H]3C[C@@H]12`, the Potency in assay [4] is 16.6 µM (active). Also, the Potency entry in [12], in [6], in [9], in assay [7], in [8] and in assay [11] was “inactive” throughout. Moreover, the Potency result in [3] is “inactive”. Further, the activity (max response) in assay [2] is 15% (inactive) and 6.24% (inactive).

Consider `O=S(=O)(CC1CS1)c1ccc(Oc2ccccc2)cc1` (stereo not given), for which the Potency in [4] is 10.5 µM (active); in assay [11] it was 20.9 µM (active). For the same compound, in assay [2], the activity (max response) is -6.36% (inactive).

For the compound `CCCCOC(=O)c1ccnc2cc(C(OCCN3CCCCC3)c3ccccc3Cl)sc12` (stereo not given), the Potency in assay [4] is 20.6 µM (active).

With `O=c1[nH]c2ccccc2n1CCCN1CCC(n2c(=O)[nH]c3cc(Cl)ccc32)CC1`, the Potency in assay [4] was 18.6 µM (active); in [3] it was 16.4 µM (active) and inactive. In addition, the Potency entry in assay [6], in [7], in assay [8] and in assay [11] was “inactive” in each case. In addition, the activity (max response) in [2] was -19.5% (inactive).
